The source of these data is PubChem BioAssay.

Test [1] concerns PRMT1 (protein arginine N-methyltransferase 1). The test is described as follows: PRMT1 binders on small-molecule microarrays, primary screen, biochemical, small-molecule microarray, 635 nm fluorescence (AID 1088).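 Also: binding of Prmt1 protein to compounds spotted on small-molecule microarray slides.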 Particulars: small-molecule microarray binding, higher = more signal.
The nature of test [2]: yeast growth modulation, basal conditions, primary screen, YJM789 clinical isolate, OD600, 24 h (AID 1089).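 Also: growth of clinical yeast isolate S. cerevisiae YJM 789 seeded 1000 cells per well; test concentration not given here.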 Particulars: S. cerevisiae YJM789 growth, higher = more signal, called active from +8 up or from −8 down.
Test [3] is described as follows: fission yeast growth modulation, primary screen, strain 972, OD600, 24 h, no modulator (AID 1090).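 Also: basal condition with compound alone and no growth modifier present; test concentration not given here.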 Particulars: S. pombe 972 growth, higher = more signal, called active from +8 up or from −8 down.
A short description of test [4]: S. cerevisiae growth modulation with rapamycin, primary screen, strain BY4716, OD600, 96 h (AID 1091). Also: test concentration not given here. Particulars: higher = more signal, called active from +8 up or from −8 down.
Test [5] addresses Torsin-1A-interacting protein 2 (Homo sapiens) (UniProt Q8NFQ8). The test is described as follows: LULL1 binders on small-molecule microarray, primary screen, cell lysate, human LULL1 lysate, 635/667 nm fluorescence (AID 1092).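 Also: probe is lysate of COS7 cells overexpressing human LULL1; score merges per-feature 667 nm fluorescence with signal-to-noise.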 Particulars: hLULL1 lysate binding, 635 nm fluorescence, higher = more signal.
A short description of test [6]: E. coli growth modulation, two-sided OD650, primary screen, E. coli filamentation project, strain DRC41, 24 h (AID 1093).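 Also: MC1000 strain lacking acrAB efflux and sulA so SOS filamentation is blocked; test concentration not given here.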 Particulars: OD650, 24 h, higher = more signal, called active from +8 up or from −8 down.
A short description of test [7]: small-molecule microarray binders of probe aLefty2, primary screen, biochemical, biotinylated probe, 635/667 nm fluorescence (AID 1094).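 Also: score merges spot fluorescence near 667 nm with spot signal-to-noise ratio.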 Particulars: higher = more signal.
For test [8], the system named is Noggin (protein binding on small-molecule microarray). Description: Noggin binders on small-molecule microarray, primary screen, biochemical, 635/667 nm fluorescence (AID 1095).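 Also: score merges 667 nm feature fluorescence with signal to noise over triplicate slides.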 Particulars: 635 nm fluorescence, higher = more signal.
The target in test [9] is Neurogenic locus notch homolog protein 3 (Homo sapiens) (UniProt Q9UM47). The test is described as follows: NOTCH3 binders on small-molecule microarray, primary screen, biochemical, 635/667 nm fluorescence (AID 1096). Particulars: NOTCH3 binding, 635 nm fluorescence, higher = more signal.
Test [10] can be described thus: small-molecule microarray binders of probe aEGFR, primary screen, biochemical, biotinylated probe, 635/667 nm fluorescence (AID 1097).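 Also: probe is a biotinylated anti-EGFR antibody binding compounds printed on slides; score combines fluorescence near 667 nm and signal to noise of each spot.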 As to conditions: higher = more signal.
In test [11] the test system is Plasmodium falciparum Sir2 (PF13_0152, Sir2A). Description: pfSir2 binders on small-molecule microarrays, primary screen, biochemical, small-molecule microarray, 635 nm fluorescence (AID 1098).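 Also: score merges spot fluorescence intensity with its signal-to-noise ratio.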 As to conditions: small-molecule microarray binding, fluorescence 635 nm; higher = more signal.
Test [12] can be described thus: small-molecule microarray binders of probe aDKK1, primary screen, biochemical, biotinylated probe, 635/667 nm fluorescence (AID 1099).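 Also: score merges 667nm spot fluorescence with signal to noise across triplicate slides; reference of the scale not given here.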 As to conditions: higher = more signal.
Test [13] can be described thus: small-molecule microarray binders of probe aCHRDL2, primary screen, biochemical, biotinylated probe, 635/667 nm fluorescence (AID 1100). As to conditions: higher = more signal.
Test [14] is described as follows: splicing luciferase reporter signal modulators, primary screen, spliceosome inhibition project, cell-based, HEK293, splice +/- reporter (AID 1101).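 Also: HEK293 cells carrying a splicing-competent luciferase reporter gene; test concentration not given here.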 As to conditions: luminescence, 24 h, higher = more signal, called active from +8 up or from −8 down. For orientation: In a reporter assay the amount or activity of a reporter protein is the signal.
Test [15] addresses Fibroblast growth factor 10 (Homo sapiens) (UniProt O15520). Description: FGF10 binders on small-molecule microarrays, primary screen, biochemical, small-molecule microarray, 635 nm fluorescence (AID 1102). As to conditions: FGF10 binding, fluorescence 635 nm, higher = more signal.
For test [16], the system named is glycogen synthase kinase-3 (GSK3A per assay name; protocol says GSK3B). The test is described as follows: GSK3 binders on small-molecule microarrays, primary screen, biochemical, small-molecule microarray, 635 nm fluorescence, GSK3A (AID 1103). Also: the record names both GSK3A and GSK3B. Particulars: small-molecule microarray binding, fluorescence 635 nm; higher = more signal.
Test [17] has as its target Epidermal growth factor receptor (Homo sapiens) (UniProt P00533). The test is described as follows: EGFR binders on small-molecule microarrays, primary screen, biochemical, small-molecule microarray, 635 nm fluorescence (AID 1104).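 Also: score merges 667 nm emission intensity with spot signal to noise over triplicate slides.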 Particulars: EGFR binding, higher = more signal.
For test [18], the target named is Follistatin-related protein 3 (Homo sapiens) (UniProt O95633). Description: FSTL3 binders on small-molecule microarrays, primary screen, biochemical, small-molecule microarray, 635 nm fluorescence (AID 1105).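 Also: score merges emission near 667 nm and signal to noise per printed spot across three slides.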 Particulars: FSTL3 binding, higher = more signal.
In test [19] the target is Dickkopf-related protein 1 (Homo sapiens) (UniProt O94907). The test is described as follows: DKK1 binders on small-molecule microarrays, primary screen, biochemical, small-molecule microarray, 635 nm fluorescence scan (AID 1106).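 Also: score merges emission near 667 nm with signal to noise over three replicate slides.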 Particulars: DKK1 binding, higher = more signal.
In test [20] the test system is Inhibin beta A chain (activin A). The test is described as follows: INHBA (activin A) binders on microarrays, primary screen, biochemical, small-molecule microarray, 635 nm fluorescence scan (AID 1107).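 Also: mouse activin A protein probed at 4.33 µg/mL on printed slides; score merges bound-protein fluorescence near 667 nm with spot signal-to-noise.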 As to conditions: small-molecule microarray binding, higher = more signal.

The source made the active and inactive calls.

Torsin-1A-interacting protein 2 (Homo sapiens), sequence (Q8NFQ8 whole entry, looked up): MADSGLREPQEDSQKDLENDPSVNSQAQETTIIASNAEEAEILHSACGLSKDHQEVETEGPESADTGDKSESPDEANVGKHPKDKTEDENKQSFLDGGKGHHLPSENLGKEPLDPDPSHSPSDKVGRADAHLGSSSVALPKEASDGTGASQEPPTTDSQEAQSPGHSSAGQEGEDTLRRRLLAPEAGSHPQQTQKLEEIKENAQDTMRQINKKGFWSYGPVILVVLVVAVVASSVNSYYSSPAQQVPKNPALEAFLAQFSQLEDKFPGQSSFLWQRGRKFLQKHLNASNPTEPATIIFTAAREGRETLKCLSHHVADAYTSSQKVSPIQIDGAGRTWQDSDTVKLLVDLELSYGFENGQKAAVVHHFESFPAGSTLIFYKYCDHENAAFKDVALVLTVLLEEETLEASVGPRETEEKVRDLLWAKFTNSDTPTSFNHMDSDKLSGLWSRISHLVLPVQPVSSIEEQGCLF
Neurogenic locus notch homolog protein 3 (Homo sapiens), sequence (Q9UM47 whole entry, looked up): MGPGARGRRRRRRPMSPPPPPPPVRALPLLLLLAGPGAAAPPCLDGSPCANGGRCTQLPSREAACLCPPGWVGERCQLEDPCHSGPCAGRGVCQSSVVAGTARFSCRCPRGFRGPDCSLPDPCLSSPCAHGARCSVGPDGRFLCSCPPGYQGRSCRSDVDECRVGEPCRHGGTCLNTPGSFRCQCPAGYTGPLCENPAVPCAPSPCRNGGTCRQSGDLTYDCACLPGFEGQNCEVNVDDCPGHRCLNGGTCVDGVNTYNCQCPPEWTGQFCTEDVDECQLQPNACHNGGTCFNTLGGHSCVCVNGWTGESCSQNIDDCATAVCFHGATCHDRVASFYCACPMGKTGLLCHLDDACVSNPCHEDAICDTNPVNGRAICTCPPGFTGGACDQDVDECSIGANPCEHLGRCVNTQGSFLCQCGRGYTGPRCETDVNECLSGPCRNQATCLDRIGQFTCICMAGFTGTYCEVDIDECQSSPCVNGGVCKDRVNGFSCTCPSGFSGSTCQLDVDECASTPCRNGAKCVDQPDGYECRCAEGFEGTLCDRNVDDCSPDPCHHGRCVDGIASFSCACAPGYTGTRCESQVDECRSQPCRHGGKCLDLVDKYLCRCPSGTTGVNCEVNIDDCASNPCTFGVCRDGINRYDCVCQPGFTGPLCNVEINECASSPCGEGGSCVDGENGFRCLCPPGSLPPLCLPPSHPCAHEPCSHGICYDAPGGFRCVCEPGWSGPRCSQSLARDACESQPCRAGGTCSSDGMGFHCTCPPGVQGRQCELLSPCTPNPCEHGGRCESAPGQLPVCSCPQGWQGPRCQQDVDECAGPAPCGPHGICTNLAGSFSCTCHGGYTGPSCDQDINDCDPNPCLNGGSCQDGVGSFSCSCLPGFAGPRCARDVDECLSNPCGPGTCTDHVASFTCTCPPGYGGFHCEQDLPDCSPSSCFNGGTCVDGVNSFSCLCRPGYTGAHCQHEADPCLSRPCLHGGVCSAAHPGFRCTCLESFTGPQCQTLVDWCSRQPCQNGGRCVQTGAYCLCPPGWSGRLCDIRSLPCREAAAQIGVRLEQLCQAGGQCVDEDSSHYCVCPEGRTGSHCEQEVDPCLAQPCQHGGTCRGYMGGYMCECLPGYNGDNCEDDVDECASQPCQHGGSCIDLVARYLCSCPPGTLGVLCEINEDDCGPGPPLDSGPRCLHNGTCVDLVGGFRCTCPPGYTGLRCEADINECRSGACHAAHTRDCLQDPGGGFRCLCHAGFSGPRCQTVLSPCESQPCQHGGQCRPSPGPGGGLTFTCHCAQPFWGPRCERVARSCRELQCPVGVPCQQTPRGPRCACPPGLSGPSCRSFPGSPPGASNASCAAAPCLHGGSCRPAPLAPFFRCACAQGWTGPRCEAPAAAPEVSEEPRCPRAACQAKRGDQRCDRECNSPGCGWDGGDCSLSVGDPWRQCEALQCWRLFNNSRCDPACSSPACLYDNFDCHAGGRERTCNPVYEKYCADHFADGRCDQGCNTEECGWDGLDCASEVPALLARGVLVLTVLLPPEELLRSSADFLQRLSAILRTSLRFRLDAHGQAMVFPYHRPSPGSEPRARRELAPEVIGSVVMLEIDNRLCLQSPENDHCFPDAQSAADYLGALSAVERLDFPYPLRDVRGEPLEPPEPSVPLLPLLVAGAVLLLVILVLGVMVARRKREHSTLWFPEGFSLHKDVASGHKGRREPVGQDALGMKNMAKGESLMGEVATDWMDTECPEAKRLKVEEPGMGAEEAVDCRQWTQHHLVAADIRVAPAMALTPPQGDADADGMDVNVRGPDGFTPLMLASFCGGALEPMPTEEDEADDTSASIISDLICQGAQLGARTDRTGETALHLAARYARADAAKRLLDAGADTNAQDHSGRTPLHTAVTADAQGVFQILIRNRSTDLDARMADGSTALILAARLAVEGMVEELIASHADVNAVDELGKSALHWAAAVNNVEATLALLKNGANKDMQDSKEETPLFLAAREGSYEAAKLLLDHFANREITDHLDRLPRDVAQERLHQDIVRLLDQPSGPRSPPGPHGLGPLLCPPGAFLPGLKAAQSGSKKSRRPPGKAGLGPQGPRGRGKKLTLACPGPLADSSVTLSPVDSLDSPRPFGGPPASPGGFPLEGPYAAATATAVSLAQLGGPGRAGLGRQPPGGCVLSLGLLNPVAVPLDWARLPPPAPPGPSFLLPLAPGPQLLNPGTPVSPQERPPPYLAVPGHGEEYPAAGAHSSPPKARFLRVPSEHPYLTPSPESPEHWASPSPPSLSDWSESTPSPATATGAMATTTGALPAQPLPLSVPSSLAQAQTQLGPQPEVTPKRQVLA
Fibroblast growth factor 10 (Homo sapiens), sequence (O15520 whole entry, looked up): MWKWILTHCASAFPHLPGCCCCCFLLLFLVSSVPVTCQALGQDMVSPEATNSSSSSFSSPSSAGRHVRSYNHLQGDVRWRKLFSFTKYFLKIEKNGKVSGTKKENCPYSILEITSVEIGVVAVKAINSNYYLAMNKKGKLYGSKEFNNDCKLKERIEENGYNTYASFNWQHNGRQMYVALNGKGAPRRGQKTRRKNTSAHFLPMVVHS
Follistatin-related protein 3 (Homo sapiens), sequence (O95633 whole entry, looked up): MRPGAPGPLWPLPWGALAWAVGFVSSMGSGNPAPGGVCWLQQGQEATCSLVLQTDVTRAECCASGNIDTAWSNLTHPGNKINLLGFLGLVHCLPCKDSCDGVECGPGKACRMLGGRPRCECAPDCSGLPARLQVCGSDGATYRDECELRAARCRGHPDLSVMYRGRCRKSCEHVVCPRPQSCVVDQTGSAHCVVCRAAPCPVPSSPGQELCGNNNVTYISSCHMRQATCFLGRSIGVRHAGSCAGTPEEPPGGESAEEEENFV
Epidermal growth factor receptor (Homo sapiens), sequence (P00533 whole entry, looked up): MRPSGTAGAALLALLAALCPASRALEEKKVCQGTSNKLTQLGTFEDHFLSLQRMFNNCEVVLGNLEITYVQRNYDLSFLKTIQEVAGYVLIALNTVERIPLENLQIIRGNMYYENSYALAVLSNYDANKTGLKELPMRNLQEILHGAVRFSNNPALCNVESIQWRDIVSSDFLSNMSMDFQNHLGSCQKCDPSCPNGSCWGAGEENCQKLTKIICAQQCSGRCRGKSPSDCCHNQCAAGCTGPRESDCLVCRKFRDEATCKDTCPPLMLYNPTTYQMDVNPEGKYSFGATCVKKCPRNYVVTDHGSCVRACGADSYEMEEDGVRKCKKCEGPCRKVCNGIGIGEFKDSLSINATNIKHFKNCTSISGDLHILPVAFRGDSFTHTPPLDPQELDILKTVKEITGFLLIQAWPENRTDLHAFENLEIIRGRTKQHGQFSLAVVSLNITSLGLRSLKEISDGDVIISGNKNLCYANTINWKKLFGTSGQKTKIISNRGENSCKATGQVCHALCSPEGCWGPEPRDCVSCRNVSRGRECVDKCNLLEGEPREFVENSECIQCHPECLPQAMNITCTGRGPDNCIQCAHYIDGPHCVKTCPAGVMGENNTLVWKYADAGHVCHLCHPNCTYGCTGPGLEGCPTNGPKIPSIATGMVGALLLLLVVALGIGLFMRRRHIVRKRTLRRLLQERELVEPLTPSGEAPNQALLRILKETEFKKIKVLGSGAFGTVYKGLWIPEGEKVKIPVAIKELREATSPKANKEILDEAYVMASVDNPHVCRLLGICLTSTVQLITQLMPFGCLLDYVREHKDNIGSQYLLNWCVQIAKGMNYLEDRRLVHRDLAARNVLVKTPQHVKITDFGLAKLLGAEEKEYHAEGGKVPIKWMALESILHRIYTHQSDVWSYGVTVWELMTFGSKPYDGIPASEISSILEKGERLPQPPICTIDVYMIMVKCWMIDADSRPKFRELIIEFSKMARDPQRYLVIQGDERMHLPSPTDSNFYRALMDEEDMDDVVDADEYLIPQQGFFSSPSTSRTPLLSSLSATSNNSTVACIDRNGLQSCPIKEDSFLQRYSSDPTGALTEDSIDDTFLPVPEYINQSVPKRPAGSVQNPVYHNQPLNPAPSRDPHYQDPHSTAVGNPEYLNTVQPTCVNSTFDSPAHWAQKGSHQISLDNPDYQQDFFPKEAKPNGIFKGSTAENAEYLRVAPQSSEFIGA
Dickkopf-related protein 1 (Homo sapiens), sequence (O94907 whole entry, looked up): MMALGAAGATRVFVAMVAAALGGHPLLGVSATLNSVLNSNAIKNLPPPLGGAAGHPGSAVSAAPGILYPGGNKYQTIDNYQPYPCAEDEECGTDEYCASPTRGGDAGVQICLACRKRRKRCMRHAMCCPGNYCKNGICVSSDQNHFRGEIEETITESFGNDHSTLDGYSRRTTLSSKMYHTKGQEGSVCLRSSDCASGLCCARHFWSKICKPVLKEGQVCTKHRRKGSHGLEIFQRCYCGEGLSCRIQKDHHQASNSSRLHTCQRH

In the case of `COCCCNC(=O)[C@@]1(Sc2ccc(C)cc2)CC(=O)N(Cc2ccccc2)[C@@H]1c1ccc(CO)cc1`, the composite z-score in test [1] was 0.983; in test [5], 2.66; in [7], -0.27; in [8] it was -0.408; in test [9] it was -0.0703; in test [10], 0.03. Moreover, the composite z-score in test [11] was 1.54; in test [12] it was 0.0112; in [13], 0.144; in test [15], -0.342; in [16], -0.21; in test [17] it was -0.58. Moreover, the composite z-score is -0.702 in [18], -0.344 in test [19] and -0.29 in test [20]. Also, the z-score in test [2] was -0.0867 (inactive); in test [3] it was 0.163 (inactive); in test [4], -0.455 (inactive); in [6] it was -0.0977 (inactive); in test [14], -0.74 (inactive).

Turning to `COC(=O)[C@@]1(Cc2ccc(F)cc2)[C@H]2c3cc(C(=O)N4CCCC4)n(CCc4ccc(OC)c(Br)c4)c3C[C@H]2CN1C(=O)c1ccccc1`, the composite z-score in test [1] was 1.4; in test [5], 3.52; in test [7], 0.436; in test [8] it was -0.0473; in test [9], 1.03; in test [10] it was 0.324. The composite z-score is 0.972 in test [11]; 1.55 in test [12]; 1.52 in [13]; 0.68 in [15]; 1.33 in test [16]; -0.0295 in test [17]. In addition, the composite z-score in test [18] was 1.22; in test [19] it was -0.813; in [20] it was 0.475. Moreover, the z-score in test [2] was 0.0318 (inactive); in test [3], 1.53 (inactive); in [4], 2.31 (inactive); in [6], -0.224 (inactive); in test [14] it was -2.23 (inactive).

Regarding `Cc1ccc(S[C@]2(C(=O)NCCN3CCOCC3)CC(=O)N(C3CCCCC3)[C@@H]2c2ccc(CO)cc2)cc1`, the composite z-score in test [1] was 1.05; in test [5], 3.05; in [7] it was -0.072; in [8] it was 0.218; in [9], 0.404; in test [10] it was -0.111. The composite z-score was 1.35 in test [11]; -0.0443 in test [12]; 0.781 in [13]; -0.103 in test [15]; 0.606 in [16]; -0.551 in test [17]. For the same compound, the composite z-score in test [18] is 0.181; in test [19], -0.55; in test [20], 0.602. The z-score was -0.0801 (inactive) in test [2]; -0.134 (inactive) in test [3]; -0.942 (inactive) in test [4]; -0.114 (inactive) in test [6]; 0.114 (inactive) in test [14].

Turning to `CCOC(=O)N1C(c2ccc(OCCCO)cc2)=NC(C(=O)OC)N1C(=O)OCC` (stereo not given), the composite z-score is 1.54 in [1]; 3.21 in test [5]; 0.174 in [7]; 1.42 in [8]; 1.09 in [9]; -0.0325 in [10]. Besides, the composite z-score in test [11] was 0.587; in [12], -0.164; in test [13] it was 0.0258; in test [15], 0.909; in test [16], 1.28; in test [17], 0.431. Moreover, the composite z-score was 1.39 in test [18], 0.471 in test [19] and -0.298 in test [20]. Also, the z-score was -0.925 (inactive) in test [2]; -0.265 (inactive) in [3]; -1.32 (inactive) in test [4]; 1.2 (inactive) in test [6]; -0.641 (inactive) in test [14].

`CC(C)CNC(=O)[C@@]1(C)c2ccccc2C(=O)N(C(C)C)[C@H]1c1ccc(CO)cc1`: the composite z-score is -1.32 in [1]; 1.16 in test [5]; 0.44 in [7]; -0.933 in [8]; -2.11 in test [9]; 0.0744 in test [10]. The composite z-score is 1.09 in test [11]; 0.0084 in test [12]; 0.567 in test [13]; -1.42 in [15]; -1.29 in test [16]; -0.741 in [17]. For the same compound, the values for the composite z-score in test [18], in test [19] and in [20] were -0.542, -0.854 and 1.26, respectively. Moreover, the z-score in test [2] was 0.0968 (inactive); in test [3] it was 0.481 (inactive); in [4] it was 0.0297 (inactive); in test [6], -0.0935 (inactive); in test [14], -0.0251 (inactive).
